Source: PubChem BioAssay
Most compounds without a hit are left out; they make up all but 1.7% or so of the library.
GLP1R cytotox = cytotoxicity counter-screen for GLP-1 receptor inverse agonists. HEK293 cAMP-luciferase reporter cells, luminescence, 24 h. Potency, µM (doses to about 38.3 µM), most hits filed as inhibitors. hit rate 0.13% among 410,000;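 further: loss of luciferase light is scored as toxicity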
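A 23 nL compound transfer followed 12 hours of cell culture at 37 deg C; exposure then lasted 24 hr. Luciferase assay detection reagent was dispensed and plates read for luminescence after a 12 min room-temperature wait.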
GLP1R inv ag = inverse agonists of human GLP-1 receptor | HEK293 GLP-1R CRE-luciferase, luminescence, 24 h; GLP-1R form is constitutively active | Potency, µM (titrated, usually from 38.3 µM), actives largely listed as inhibitors | hit rate 1.6% among 410,000 | AID 624417; further: nearly all actives have a fitted effect of over 55% in size
Target sequence (P43220 whole entry, looked up): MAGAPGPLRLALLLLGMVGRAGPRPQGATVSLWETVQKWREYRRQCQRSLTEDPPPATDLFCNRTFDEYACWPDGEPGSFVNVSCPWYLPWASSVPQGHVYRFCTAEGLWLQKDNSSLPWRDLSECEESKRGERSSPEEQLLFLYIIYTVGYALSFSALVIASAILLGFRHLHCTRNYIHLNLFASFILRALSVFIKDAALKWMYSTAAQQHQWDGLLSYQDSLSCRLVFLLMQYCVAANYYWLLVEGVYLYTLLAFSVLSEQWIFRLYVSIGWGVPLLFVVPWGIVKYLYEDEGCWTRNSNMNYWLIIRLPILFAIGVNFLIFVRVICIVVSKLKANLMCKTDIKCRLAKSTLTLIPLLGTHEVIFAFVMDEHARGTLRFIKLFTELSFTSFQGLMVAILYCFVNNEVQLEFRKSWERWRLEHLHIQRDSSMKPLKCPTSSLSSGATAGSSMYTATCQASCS
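GLP-1R inverse agonism mode: basal reporter luminescence in engineered HEK293 cells measured after one day of compound exposure at 37 deg C, with a 12 min room-temperature detection step.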
GLP-1R agonist = agonists of human GLP-1 receptor; HEK293 GLP-1R CRE-luciferase, luminescence, 4-6 h; cells express a hypersensitive GLP-1R form; Potency, µM (doses to about 45.6 µM), usual class: activators; hit rate 0.007% among 380,000; AID 624172
Numbers stand for hits; n = inactive; u = inconclusive; x = no result given; [ ] = remark or other dose. The call rests on the fitted dose curve; in most records, active means well fitted curve in the direction sought with a large enough effect; inconclusive means small, poorly fitted or top-dose-only effect, or another doubt; inactive means no such curve, though single readings can be large; an effect the other way counts as inactive or inconclusive.

SMILES	GLP1R cytotox	GLP1R inv ag	GLP-1R agonist
Cc1ccc(-c2nnc(CSc3nnc(COc4cccc5ccccc45)n3-c3ccccc3)o2)cc1	n	11µM	n
CCOc1ccccc1CNC(=O)c1oc2c(c1C)-c1nn(Cc3cccc(Cl)c3)cc1CC2	n	u	x
COc1ccccc1C(=O)Nc1ccc2c(c1)nc(CCNC(C)=O)n2C	n	n	n
Cc1ccccc1C(=O)N1CC/C(=N/OS(=O)(=O)O)c2ccc(Cl)cc21	x	x	n
COC(=O)c1cc(NC(=O)CC2SC(=Nc3ccccc3)N(CCc3c[nH]c4ccccc34)C2=O)cc(C(=O)OC)c1 (stereo not given)	u	4.47µM	n
Cc1ccc(S(=O)(=O)N2CCCCC2)cc1NC(=O)c1ccco1	n	n	n
COc1c(C)cc(S(=O)(=O)NCc2ccccn2)c(C)c1C	n	n	n
Cc1ccc(C)c(NC(=O)Cn2cc(C(=O)c3ccncc3)c(=O)c3cc(F)ccc32)c1	n	n	x
CCc1cccc(NC(=O)Cn2nc(C)c3sc4ccccc4c3c2=O)c1	n	n	x
O=C(CSc1nnc(-c2ccncc2)n1Cc1ccco1)OC1CCCCC1	n	n	n
Cc1ccc(SCC(=O)NC2CC3CCC(C2)N3C)cc1 (stereo not given)	n	n	n
COc1ccccc1NS(=O)(=O)c1cccc(C(=O)NCC(c2ccccc2OC)N2CCCC2)c1 (stereo not given)	n	u	n
CCOc1cnn(-c2cc(Oc3ccc(C)cc3)ncn2)c(=O)c1Cl	n	n	n
CCOc1ccc(NS(=O)(=O)c2cc(NC(=O)CCC(=O)c3cccs3)ccc2Cl)cc1	n	10µM	n
CCOc1ccccc1NS(=O)(=O)c1ccc(N2CCCCS2(=O)=O)cc1	n	n	x
CCOCCCNC(=O)Cn1nc(C)n2c(cc3cc(C)ccc32)c1=O	n	n	x
Cc1cccc(/C=N/Nc2ccc3ccccc3n2)c1	u	10µM	n
CCCC(C(=O)Nc1ccncc1)c1ccccc1 (stereo not given)	n	n	n
Fc1ccc(-n2ncc3c(NCCC4=CCCCC4)ncnc32)cc1	n	n	x
O=C1/C(=C\c2ccccc2)SC(=S)N1CCC(=O)N1CCCCC1CCO (stereo not given)	u	u	n
CCN(C(=O)Cc1c(C(=O)O)c(C)cn1C)c1cccc(Cl)c1	n	n	x
CC(C)C(NC(=O)c1c(F)cccc1F)C(=O)NC1CC(C)(C)NC(C)(C)C1 (stereo not given)	n	n	n
O=C(Nc1ccc(S(=O)(=O)N2CCCC2)cc1)Nc1ccc(F)cc1F	n	u	n
O=C(NCc1ccccc1)C(=O)Nc1cccc(C(=O)O)c1	n	4.5µM	n
CCOC(=O)N1CCN(c2nc(-c3ccccc3)c3cc(C)ccc3n2)CC1	n	n	n
SMILES	GLP1R cytotox	GLP1R inv ag	GLP-1R agonist
CC1(C)CC(=O)C=C(c2ccc(I)cc2)C1	n	n	n
CC(NCc1ccc(OCc2ccc(Cl)cc2)cc1)C(O)c1ccccc1 (stereo not given)	u	10µM	n
Cn1cc(/C=N/Nc2ccccc2)c2ccccc21	n	11µM	n
O=C(Nc1cccc(C(F)(F)F)c1)Oc1ccc(Cl)c2cccnc12	n	13µM	n
Oc1ccc(CNc2ccccc2)c2cccnc12	u	6.31µM	n
CCOc1cc(CNc2ncn[nH]2)ccc1OCC(=O)NC(C)(C)C	n	n	n
CC(C)(C)c1nnc(N/N=C/c2cc(Br)ccc2O)n(N)c1=O	u	3.5µM	n
FC(F)(F)c1ccc(Oc2ccc3ccccc3c2Br)nc1	n	10µM	n
COc1ccccc1NC(=O)Cc1csc(NC(=S)Nc2ccc(C)cc2)n1	3.2µM	n	n
CCCc1nn2c(=O)cc(CSCC(=O)Nc3ccc(C)cc3)nc2s1	n	n	n
CCC(=O)N1c2ccc(S(=O)(=O)N3CCN(c4ccc([N+](=O)[O-])cc4)CC3)cc2CC1C (stereo not given)	n	n	n
CC(C)c1ccccc1OCC(=O)NC1CCCc2ccccc21 (stereo not given)	n[1.53 µM]	u	n
CCC(C)(C)n1nnnc1C(c1ccccc1)N1CCN(Cc2ccccc2)CC1 (stereo not given)	n	n	n
COc1ccc(C(O)c2nc(-c3cncnc3)cs2)cc1 (stereo not given)	n	n	n
COc1ccc(/C=N/Nc2nc(Nc3ccccc3)nc(N3CCCCC3)n2)c(OC)c1	5µM	u	n
Cc1ccc(C(=O)N2CCC(Cc3ccccc3)CC2)cc1[N+](=O)[O-]	n	10µM	n
CCCN(CCC)CC(O)CN(c1ccccc1)S(=O)(=O)c1ccc(C)cc1 (stereo not given)	n	u	n
CC(C)(CO)Cc1cc(C(C)(C)C)c(O)c(C(C)(C)C)c1	n	7.1µM	u
CC1(C)Cc2c(cnn2-c2ccccc2)C(=O)/C1=N\NC(=O)c1ccccc1O	n	11.2µM	n
CCOC(=O)c1ccc(N2C(=O)c3n[nH]c(-c4ccco4)c3C2c2ccc(F)cc2)cc1 (stereo not given)	n	u	n
COc1ccc(-c2cc3nc(C)cc(N)n3n2)cc1	n	7.9µM	n
O=C(CN1c2ccccc2Sc2ccccc21)NNC(=O)Nc1cccc(Cl)c1	u	3.5µM	n
COc1ccc(S(=O)(=O)N2CCCCC2)cc1NC(=O)c1c(F)cccc1Cl	n	n	n
Fc1cccc(-c2cc3nc(-c4ccccc4)cc(N4CCC5(CC4)OCCO5)n3n2)c1	n	u	n
CN1CCN(C(=O)CN2C(=O)NC(C)(c3ccc4ccccc4c3)C2=O)CC1 (stereo not given)	n	n	n
SMILES	GLP1R cytotox	GLP1R inv ag	GLP-1R agonist
Cc1ccc(S(=O)(=O)N2CCN(C(=O)CSc3ccc(F)cc3)CC2)cc1	n	n	n
O=C(c1cc2sccc2n1Cc1ccc(F)cc1)N1CCN(c2nc3ccccc3s2)CC1	n	4.5µM	n
Cc1cccc2sc(N(Cc3cccnc3)C(=O)Cc3ccccc3)nc12	n	u	x
Cc1ccc(NC(=O)N2CCc3ccccc3C2)c(C)c1	n	n	n
CN(CC(=O)Nc1ccccc1Cl)C(=O)c1ccc(Cl)c(S(=O)(=O)N2CCCCCC2)c1	n	u	n
O=C(Nc1ccc2c(c1)CN(C(=O)Nc1ccc(F)cc1)CC2)c1ccccn1	n	u	n
O=C(c1cc2ccccc2o1)N1CCN(C/C=C/c2ccccc2)CC1	n	11µM	n
Oc1ccc(CNc2ccc(F)cc2)c2cccnc12	n	u	n
CC(Oc1ccccc1)C(=O)N(CCC1=CCCCC1)c1c(N)n(Cc2ccccc2)c(=O)[nH]c1=O (stereo not given)	n	u	n
CCC1CN(C(=O)Nc2cccc3c2CCCC3)c2cc(Cl)ccc2O1 (stereo not given)	n	10µM	x
